The panel holds about 83,000 compounds, 20% with a hit somewhere; the sample as a whole holds those more often.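 Cells were grown in 96-well plates and exposed to the test compound at a single concentration for 48 hours; results are reported as percent growth, with values below 10 considered active.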 Values without a mark were called inactive. The source made the active and inactive calls.

What all share (experiment): NCI-60 one-dose screen, 48 h (100 = growth as untreated, 0 = no growth, -100 = all killed)
The subject of assay [1] is SK-MEL-2 melanoma. As to conditions: 10 µM.
The test system of assay [2] is EKVX NSCLC. Conditions: 10 µM.
Assay [3] relates to SN12C renal. Conditions: 10 µM.
In assay [4] the test system is UO-31 renal. As to conditions: 10 µM.
In assay [5] the test system is TK-10 renal. As to conditions: 10 µM unless noted.
The subject of assay [6] is ACHN renal. Conditions: 10 µM.
In assay [7] the test system is CCRF-CEM leukemia. As to conditions: 10 µM.
Assay [8] deals with MOLT-4 leukemia. Conditions: 10 µM.
In assay [9] the test system is SR leukemia. Conditions: 10 µM.
Assay [10] has as its system RPMI-8226 leukemia. Conditions: 10 µM.
For assay [11], the system named is OVCAR-8 ovarian. Conditions: 10 µM.
Assay [12] has as its system OVCAR-5 ovarian. As to conditions: 10 µM.
Assay [13] relates to OVCAR-4 ovarian. Conditions: 10 µM.
Assay [14] deals with SK-OV-3 ovarian. Conditions: 10 µM.
The subject of assay [15] is IGROV1 ovarian. Conditions: 10 µM.
The subject of assay [16] is OVCAR-3 ovarian. As to conditions: 10 µM.
In assay [17] the test system is HS 578T breast. As to conditions: 10 µM.
Assay [18] deals with NCI/ADR-RES ovarian. Conditions: 10 µM.
Assay [19] has as its system A498 renal. As to conditions: 10 µM.
Assay [20] concerns CAKI-1 renal. Conditions: 10 µM.

In the case of `COc1ccccc1N=Nc1c(O)ccc2cc(S(=O)(=O)O)ccc12`, the growth is 96.4% in assay [1]; 95.2% in [2]; 102% in assay [3]; 84.7% in assay [4]; 113% in [5]; 98.1% in assay [6]. Further, the growth in assay [7] is 105%; in assay [8], 104%; in assay [9], 91.7%; in [10], 99.6%; in [11] it was 93.2%; in assay [12], 103%. Moreover, the growth in [13] was 105%; in assay [14], 88.8%; in assay [15], 110%; in [16], 101%; in [17], 100%; in assay [18], 99.8%.
For `COc1cc(-c2ccc(NC(=O)NC3CC3)c(OC)c2)ccc1NC(=O)NC1CC1`, the growth in assay [1] was 96.3%; in assay [2], 94.6%; in assay [3], 91.6%; in assay [4] it was 46.5%; in [5], 99.6%; in assay [6] it was 63.8%. For the same compound, the growth in [19] is 59.3%; in assay [7] it was 47.8%; in [9] it was 1.38% (active); in assay [10], 36.2%; in assay [11], 57.9%; in assay [12], 101%. The growth in assay [13] is 80.4%; in [14] it was 75.5%; in assay [15], 83.8%; in assay [16] it was 97.3%; in [17], 81.5%; in assay [18], 90.3%.
`COc1ccc(OC)c(/C=C2\CCc3ccccc3C2=O)c1`: the growth in [1] was 43.1%; in assay [2], 50%; in assay [3], 61.7%; in assay [4], 61.1%; in [5] it was 89.5%; in [19], 20.2%. Further, the growth was 28.3% in [7]; 23% in assay [8]; 31.6% in [9]; 35.7% in assay [10]; 65.4% in assay [11]; 72.9% in assay [12]. Moreover, the growth in assay [13] was 70.9%; in assay [14], 53%; in [15], 50.9%; in [16], 9.47% (active); in assay [17], 45.4%; in assay [18] it was 17.8%.
As to `CCN=c1cc2sc3cc(NCC)c(C)cc3nc-2cc1C`, the growth was 26.5% in assay [1]; -7.52% (active) in assay [2]; -83.1% (active) in [3]; 40.5% in assay [4]; 53% in [6]; -56% (active) in assay [20]. The growth was 47.7% in assay [19]; 14% in assay [7]; 13.4% in assay [9]; 2.43% (active) in assay [10]; -16.3% (active) in assay [11]; 27.5% in assay [12]. For the same compound, the growth in assay [13] was 17.2%; in assay [14], 16.1%; in [15] it was 15.2%; in assay [16] it was -33.8% (active); in [17], 50.8%; in assay [18], 19.9%.
Regarding `C[N+](C)=c1ccc2nc3c(cc(Nc4ccccc4)c4ccccc43)oc-2c1`, the growth in [1] was 10.9%; in [2] it was 90.2%; in [3] it was 79.9%; in assay [4] it was 59.1%; in assay [5], 106%; in assay [19], 51%. Moreover, the growth is 57.8% in [7]; 38% in assay [8]; 22.1% in assay [9]; 31.7% in assay [10]; 54.4% in assay [11]; 80.7% in [12]. For the same compound, the growth in assay [13] is 21.3%; in assay [14], 65.3%; in assay [15], 67.3%; in assay [16], -28.6% (active); in assay [17], 63.6%; in assay [18], 57.3%.
As to `COc1cc(C2NC(=O)C(C#N)=C(Nc3cccc(C)c3)S2)ccc1O` (stereo unspecified), the growth in assay [1] was 123%; in assay [2], 94.9%; in [3], 90.3%; in assay [4] it was 94.8%; in assay [5], 106%; in assay [6], 101%. The growth in assay [7] was 76%; in assay [8], 93%; in assay [9], 107%; in [10] it was 81.4%; in assay [11], 105%; in [12] it was 111%. Moreover, the growth in [13] was 102%; in assay [14], 103%; in assay [16], 106%; in [17], 96.5%; in assay [18], 110%.
Take `O=[N+]([O-])c1ccc(N=Nc2ccc(O)c3ccccc23)cc1`: the growth in assay [1] is 43.2%; in [2], 60%; in [3], 35.3%; in assay [4], 24%; in assay [5] it was 76.1%; in assay [6], 47.3%. In addition, the growth in assay [19] is 71.8%; in assay [8], 31.5%; in assay [9] it was 19.4%; in assay [10], 28.5%; in assay [11], 10.6%; in assay [12], 124%. The growth was 40.1% in [13]; 92% in assay [14]; 38.1% in assay [15]; -0.85% (active) in [16]; 1.22% (active) in assay [17]; 28.1% in assay [18].
Turning to `CC1(O)CCCCC1O` (stereo unspecified), the growth is 91.8% in assay [1]; 114% in [2]; 95.1% in assay [3]; 79.3% in assay [4]; 125% in assay [5]; 102% in [20]. Further, the growth in [7] was 107%; in assay [8], 103%; in assay [9] it was 103%; in [10], 98.6%; in [11], 105%; in [12] it was 103%. Besides, the growth in [13] was 107%; in assay [14], 101%; in assay [15], 90.9%; in [16], 120%; in assay [17], 102%; in [18] it was 105%.
Consider `C=CCOC(=O)C(=O)OCC=C`, for which the growth in [1] is 97.1%; in assay [2] it was 132%; in assay [3], 101%; in assay [4], 108%; in assay [5], 95.1%; in assay [20] it was 136%. Besides, the growth was 119% in assay [19]; 90.7% in [7]; 104% in assay [8]; 82.1% in assay [9]; 103% in [10]; 101% in assay [11]. Also, the growth in assay [12] is 97.5%; in assay [13], 110%; in assay [14], 105%; in assay [16], 118%; in assay [17] it was 130%; in assay [18], 117%.

Values taken from PubChem BioAssay (NCI).
